Assay outcomes deposited in PubChem BioAssay by National Center for Advancing Translational Sciences (NCATS).
In the library only some 11% were active in any assay of this set; here they are far more common.
HPGD inh = HPGD (human) dehydrogenase inhibition; P15428; purified HPGD, NADH fluorescence kinetic, PGE2 substrate; Potency, µM, for the others: at the top dose activity change, negative = inhibition, usual class: inhibitors; 150,000 compounds, 4.3% hits; AID 894; active = well fitted inhibition curve with a large enough effect, not every such curve was filed as active; inconclusive = small, poorly fitted or top-dose-only effect, or another doubt; inactive = no such curve, though single readings can be large or run the other way; note: potency is the fitted concentration of half-maximal effect; % is set by controls: 0 for no effect and ±100 for the full control effect
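NADH formation kinetics: reaction with 30 uM PGE2 and 1 mM NAD+ (final), 20 nM enzyme, Tris-HCl pH 8 with Tween 20, after 15 min compound preincubation at room temperature. Fluorescence change, last versus first of five reads.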
HttQ103 aggreg = reduces HttQ103-GFP aggregates in PC12 cells. Potency, µM (top dose mostly 46.1 µM), for inactives: at the top dose activity change, negative = inhibition, usual class: inhibitors. PC12 HttQ103-GFP aggregates, Acumen cytometry, 40 h. 220,000 compounds, 1.1% hits; note: potency is the fitted concentration of half-maximal effect; % is set by controls: 0 for no effect and ±100 for the full control effect; nearly all actives have a fitted effect of over 60% in size
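Aggregates are detected as GFP objects 1–25 µm with signal 6 STDEV over background in lysates of induced PC12 cells. These carry Huntingtin exon 1 with 103 glutamines fused to GFP under an ecdysone promoter; compounds titrated.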
PNC assembly inh = blocks assembly of the perinucleolar compartment. PC3M PTB-GFP, PNC prevalence imaging, 16 h; hits give low values. activity change (PNC), negative = inhibition, % at 10 µM. 140,000 compounds, 3.1% hits. AID 2417;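 active = readout at or below -70, meaning at least 70% loss of cells showing the perinucleolar compartment, a nuclear body marking cancer cells; inconclusive = readout between -30 and a set limit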;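 note: plate controls were DMSO wells for no effect and camptothecin positive control wells for full effect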
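PC3M cells stably expressing PTB-GFP, 750–1000 cells/well, treated 16 h at 37 °C with compound (23 nl of library stock), in duplicate. After paraformaldehyde fixation and Hoechst stain, imaged at 20x; PNC prevalence scored by image analysis.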
GoLoco inh red = RGS12 GoLoco-Gai1 interaction inhibition. P63096. Gai1:RGS12 GoLoco peptide FP, rhodamine, 10 min. Potency, µM (top dose mostly 61.6 µM), without a hit: at the highest dose activity, negative = inhibition, most hits filed as inhibitors. 230,000 compounds, 0.44% hits; active = well fitted inhibition curve with a large enough effect, not every such curve was filed as active; inactive = no such curve, though single readings can be large or run the other way; note: potency is the fitted concentration of half-maximal effect; % is set by controls: 0 for no effect and ±100 for the full control effect; nearly all actives have a fitted effect of over 30% in size
HTT ATP protect = Huntington cell model cytoprotection by ATP luminescence. PC12 HTT-Q103 induced, cytoprotection, ATP luminescence, 40 h. Potency, µM (series often up to 56.4 µM), inactives show cytoprotection (ATP increase), most hits filed as activators. 230,000 compounds, 0.14% hits. AID 1471; note: potency is the fitted concentration of half-maximal effect; % of control where 0% means no effect; nearly all actives have a fitted effect of over 45% in size
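ATP quantification (ATPlite) reports survival of PC12 cells in which tebufenozide, 100 nM final, switches on Htt exon 1 with 103 glutamines linked to GFP; compounds are titrated.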
ALDH1A1 inh = ALDH1A1 (human) enzyme inhibition; 220,000 compounds, 7.3% hits; P00352; Potency, µM (highest dose often 75.3 µM), without a hit: top-dose activity, negative = inhibition, usual class: inhibitors; AID 1030; Purified ALDH1A1, NADH fluorescence, propionaldehyde substrate; active = well fitted inhibition curve with a large enough effect, not every such curve was filed as active; inconclusive = small, poorly fitted or top-dose-only effect, or another doubt; inactive = no such curve, though single readings can be large or run the other way;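 note: potency is the fitted concentration of half-maximal effect; plate controls were no enzyme wells and a reference inhibitor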
Target sequence (P00352 whole entry, looked up): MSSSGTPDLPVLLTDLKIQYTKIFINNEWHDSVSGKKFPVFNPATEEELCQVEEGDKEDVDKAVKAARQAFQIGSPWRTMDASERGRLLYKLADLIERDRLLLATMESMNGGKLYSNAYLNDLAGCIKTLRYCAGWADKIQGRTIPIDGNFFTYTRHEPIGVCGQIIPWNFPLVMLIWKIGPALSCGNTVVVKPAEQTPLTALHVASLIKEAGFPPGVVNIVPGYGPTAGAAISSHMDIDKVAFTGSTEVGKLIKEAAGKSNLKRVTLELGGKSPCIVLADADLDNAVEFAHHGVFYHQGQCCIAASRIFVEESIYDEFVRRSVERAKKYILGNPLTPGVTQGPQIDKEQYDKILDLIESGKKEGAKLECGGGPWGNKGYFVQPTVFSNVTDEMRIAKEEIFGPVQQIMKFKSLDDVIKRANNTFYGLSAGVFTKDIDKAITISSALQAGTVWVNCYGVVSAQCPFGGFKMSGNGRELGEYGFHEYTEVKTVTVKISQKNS
The depositor's hits bear a star; ? = inconclusive; nt = not tested or not shown; [ ] = another dose, or the depositor's remark. Unless noted, calls come from the whole dose curve; as a rule, active = well fitted curve in the direction sought with a large enough effect; inconclusive = small, poorly fitted or top-dose-only effect, or another doubt; inactive = no such curve, though single readings can be large; an effect the other way counts as inactive or inconclusive.

SMILES	HPGD inh	HttQ103 aggreg	PNC assembly inh	GoLoco inh red	HTT ATP protect	ALDH1A1 inh
COCCCn1c(C)c(C(C)=O)cc(NC(=O)c2ccccc2)c1=O	nt	6%	nt	7%	-3%[10 µM]	2µM*
Clc1cccc(NCc2nnc3n2CCCCC3)c1	nt	-6%	nt	8%	4µM*	6%
CN1CCC2(CCN3CCc4c(oc5ccccc45)C3C2)N(C)C1=O (configuration not stated)	-26%	nt	nt	48%	nt	1%
COc1cc(/C=C2\SC(=Nc3c(C)n(C)n(-c4ccccc4)c3=O)NC2=O)ccc1O	14µM*	?	11	-8%	27%[10 µM]	-5%
Cn1nc(C(F)(F)F)c(C#N)c1N1CCN(c2ccc(F)cc2)CC1	-9%	11µM*	-13	-11%	28%	4%
Cc1cnc(C)c(N(C)NC(=S)Nc2ccccc2)n1	70%	-1%	-109*	-2%	nt	7%
N=c1c2c(n(Cc3cccc(Cl)c3)c3c1CCC3)CCCC2	3%	10µM*	95	5%	-43%[10 µM]	-2%
COc1ccc(C2NC(=O)NC3=C2CCc2ccccc23)cc1 (configuration not stated)	?	28%	-6	-19%	-30%	?
CC1CCN(CC[S-])CC1.O.O.[Cl][Pt]	-13%	nt	nt	2%[14.2 µM]	-34%[10 µM]	-11%[13.5 µM]
Cc1ccc(C(=O)CSc2nnc(-c3ccco3)o2)o1	?	12%	?	-3%	-13%	?
O=C(c1sc2cccc(F)c2c1Cl)N1CCN(c2ncccn2)CC1	-12%	31%	29	3%	25%[10 µM]	28µM*
Cc1ccc(C(=O)Oc2ccc(N3C(=O)CCC3=O)c(C)c2)cc1	nt	7%	nt	0%	-15%[10 µM]	13%
CCCc1cc(=O)oc2cc(C)cc(OC(=O)c3ccco3)c12	3%	?	?	6%	-21%	2.2µM*
CCCNC(=O)c1ccc2c(=O)n(Cc3ccco3)c(=S)[nH]c2c1	nt	3%	nt	0%	-32%	7.1µM*
C=CCn1c2ccccc2c2nnc(SCC(=O)NC(C(=O)OC)C(C)C)nc21 (configuration not stated)	20µM*	3%	-9	-8%	-17%	20µM*
C=CCNC(=O)NC(=O)COC(=O)/C(C#N)=C/c1ccc(OC)cc1	nt	-11%	nt	17%	11%	25µM*
O=C(NCc1ccccc1)c1ccccc1Br	nt	2%	nt	0%	-35%	6%
CC(C)(C)OC(=O)NC(CC(=O)OCc1ccccc1)C(=O)O (configuration not stated)	nt	5%[9.22 µM]	nt	4%	14%[10 µM]	nt
COc1ccc(-n2cc(CN(C)C(C)c3ccncn3)c(-c3cccc(F)c3)n2)cc1 (configuration not stated)	nt	0%	nt	9%	-39%	25µM*
CC1CCCN(C(=O)C(Cc2ccccc2)n2cccc2)C1 (configuration not stated)	14µM*	15%	21	-1%	-1%	-2%
O=C(Nc1ccc(Oc2cccc(C(F)(F)F)c2)nc1)c1ccco1	nt	-15%[9.22 µM]	nt	10%	5%[10 µM]	40µM*
S=C(c1ccc(Br)cc1)N1CCN(Cc2ccccc2)CC1	32µM*	-26%	81	-11%	-23%	?
CN1C(=O)SC(Nc2cccc3ccccc23)C1=O (configuration not stated)	-21%	-9%	-3	-4%	10%[1.9 µM]	28µM*
COc1ccc(N2C(=O)C3CCCCC3C2=O)cc1NC(=O)c1ccccc1 (configuration not stated)	nt	10%[9.22 µM]	nt	10%	18%[10 µM]	0.89µM*
Cc1c(C)c2c(c(C)c1O)CC[C@@](C)(CCC[C@@H](C)CCC[C@@H](C)CCCC(C)C)O2	-11%	11%	nt	11%	?	7%
SMILES	HPGD inh	HttQ103 aggreg	PNC assembly inh	GoLoco inh red	HTT ATP protect	ALDH1A1 inh
COc1cc(C=O)ccc1OCCCOc1ccc([N+](=O)[O-])cc1	-21%	-29%	-7	10%	nt	?
CC(=O)c1cccc(NC(=O)c2ccoc2C)c1	nt	11%[9.22 µM]	nt	7%	5%[10 µM]	-2%
Fc1ccc(/C=N/N2CCOCC2)c(F)c1	nt	-6%	nt	-1%	0.71µM*	2%
C/C(=N\NC(=O)c1cccc(N/N=C(\C)c2ccco2)c1)c1ccco1	nt	22%	nt	8%	-94%	?
CCOc1ccccc1-n1c(C)cc(C=O)c1C	nt	21%	nt	10%	16%[10 µM]	?
O=C(CCCOc1ccccc1)Nc1nncs1	0%	2%	16	5%	-9%[10 µM]	1%
CCN(CC)S(=O)(=O)c1ccc(N2CCOCC2)c(NC(=O)COc2ccc(C#N)cc2)c1	nt	-5%[9.22 µM]	nt	7%	-6%[10 µM]	nt
CCCOc1ccc(C(O)(CCC)CCN2CCCCC2)cc1 (configuration not stated)	-10%	?	12	7%	13%[10 µM]	25µM*
COc1ccc(N2CCN(C(=O)c3ccccc3Br)CC2)c([N+](=O)[O-])c1	nt	?	nt	-8%	nt	?
Cc1cc(C(=O)OCC(=O)Nc2ccccc2F)c(C)o1	-7%	0%	39	-8%	9%	0%
Cc1ccc(C(C)n2cc(C(=O)NCc3cccnc3)nn2)cc1 (configuration not stated)	-5%	-13%[9.22 µM]	19	-1%	11%	11µM*
COc1cccc(NC(=O)C(Cc2ccccc2)NC(=O)C2CCC(C)CC2)c1 (configuration not stated)	-4%	9%	-119*	4%	-3%[10 µM]	-6%
CSc1ccccc1NC(=O)CN(C)CC(=O)Nc1ccccc1F	1%	7%	16	13%	7%[0.074 µM]	10%
Cc1cnc(CNc2cc(-c3cccc(NS(C)(=O)=O)c3)ncn2)cn1	nt	nt	nt	0%	-45%	-7%
CCC1(C)Cc2c(sc(NC(=S)NC(=O)c3ccccc3)c2C#N)CO1 (configuration not stated)	7.9µM*	-7%	?	12%	9%[10 µM]	?
Cc1cc2oc3c(c(=O)c2cc1C)C(c1ccc(C(C)C)cc1)N(CCCN1CCOCC1)C3=O (configuration not stated)	-19%	8%	17	16%	-17%	4µM*
COC(=O)N/N=C/c1ccc(-c2cc(Cl)ccc2Cl)o1	-13%	3%	?	8%	-18%[10 µM]	-3%
COc1ccccc1C(=O)Oc1ccccc1C(=O)Nc1ccccc1	nt	-27%	nt	6%	-84%	9%
CC/C(=N\NC(=O)C(N)=O)c1ccccc1O	-14%	10µM*	2	10%	nt	8%
c1ccc2[nH]c(-c3cscn3)nc2c1	-28%	-4%	27	-2%	2%[0.074 µM]	6%
